Reference: PubChem BioAssay
The source made the active and inactive calls.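 The calls were made as follows, unless noted: active = visually confirmed hit in the image check and inhibition above 20%; inconclusive = visually confirmed hit but inhibition not above 20%; inactive = no visual hit in the image check.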

Tests used:
[1] = inhibitors of TNFa-induced NFkB p65 translocation, primary screen, imaging, HUVEC, MLSMR starter and 10KST1 sets (AID 438;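 active = inhibition above 20% together with a positive visual image hit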;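 also: compound added about 3h40 before a 20 min TNFalpha stimulation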;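 as to inhibition: signal is the nuclear over cytoplasmic p65 intensity ratio per well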); details: HUVEC TNFa-induced p65 nuclear translocation; cell count: measured here: nuclei count (cytotoxicity indicator), at 2.08 µM; inhibition: at 2 µM, stronger effect = higher value, 0% TNFa-plus-vehicle, 100% no-TNFa wells
[2] = reduction of polyQ htt aggregates in cells – imaging, exon1htt(103Q)mCFP cells, high-content imaging, primary screen (AID 483;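 active = visual image review flags a hit and inhibition of aggregation exceeds 20%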;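 also: compound exposure lasted 3 days before fixation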;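 as to nuclei count: percent of the per-plate median nuclei count of sample wells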); details: exon1htt(103Q)mCFP cell line, aggregate imaging, at 2 µM; inhibition of aggregation: stronger effect = higher value; nuclei count: measured here: cell count, toxicity
[3] = endothelial E-selectin expression blockers – imaging, HUVEC, immunofluorescence, MLSMR starter and 10KST1 sets, primary screen (AID 487); details: HUVEC TNFalpha-induced E-selectin immunofluorescence imaging, at 2 µM; inhibition: stronger effect = higher value; nuclei count: measured here: cell number, toxicity;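 as to inhibition: signal is fraction of cell area covered by stained E-selectin grains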;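 as to nuclei count: 100% = median nuclei count of all wells on the same plate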
[4] = target: Voltage-gated potassium channel subunit beta-2 (Rattus norvegicus) (UniProt P62483); assay: inhibitors of rat Kvbeta2 reductase activity – biochemical, NADPH fluorescence, primary screen (AID 622;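 active = fluorescence slope higher than the sample average by over 3 SD, cut at about -0.22 in these data, passing the limit was not always enough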;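 also: slope of raw intensity against log time taken from 70 to 1610 s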); details: recombinant KvBeta, 4-cyanobenzaldehyde reduction, at 10 µM, stronger effect = higher value
Voltage-gated potassium channel subunit beta-2 (Rattus norvegicus), sequence (P62483 whole entry, looked up): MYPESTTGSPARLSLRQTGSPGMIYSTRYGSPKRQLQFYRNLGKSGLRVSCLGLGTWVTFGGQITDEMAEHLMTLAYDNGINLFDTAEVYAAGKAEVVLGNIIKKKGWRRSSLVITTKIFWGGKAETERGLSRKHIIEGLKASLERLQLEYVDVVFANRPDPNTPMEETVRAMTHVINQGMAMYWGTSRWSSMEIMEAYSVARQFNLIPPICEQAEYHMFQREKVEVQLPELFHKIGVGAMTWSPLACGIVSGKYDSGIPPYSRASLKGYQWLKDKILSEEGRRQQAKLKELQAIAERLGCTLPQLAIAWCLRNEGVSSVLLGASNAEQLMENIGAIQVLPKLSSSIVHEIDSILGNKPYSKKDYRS

[5] = target: Voltage-gated potassium channel subunit beta-2 (Rattus norvegicus) (UniProt P62483); assay: enhancers of rat Kvbeta2 NADPH turnover – biochemical, NADPH fluorescence, primary screen (AID 623;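 active = NADPH fluorescence slope more negative than the mean of all samples by about 3 SD, 99.7% confidence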;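 also: fluorescence intensity change per second fitted from 20 to 320 s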); details: Recombinant KvBeta, NADPH fluorescence decrease slope, 10 min; at 10 µM; stronger effect = lower value
[6] = target: Alpha-2C adrenergic receptor (Homo sapiens) (UniProt P18825); assay: compounds altering alpha2C-coupled GIRK flux – cell-based, HEK293 alpha2C/GIRK1/2, thallium flux, primary screen (AID 624;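 active = fluorescence slope after compound addition differing from the mean of all screened samples at 99.7% confidence, in either direction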;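 also: slope of fluorescence ratio to pre-addition baseline per second over 15 to 24 s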); details: thallium flux BTC fluorescence, at 10 µM, actives lie on both sides
Alpha-2C adrenergic receptor (Homo sapiens), sequence (P18825 whole entry, looked up): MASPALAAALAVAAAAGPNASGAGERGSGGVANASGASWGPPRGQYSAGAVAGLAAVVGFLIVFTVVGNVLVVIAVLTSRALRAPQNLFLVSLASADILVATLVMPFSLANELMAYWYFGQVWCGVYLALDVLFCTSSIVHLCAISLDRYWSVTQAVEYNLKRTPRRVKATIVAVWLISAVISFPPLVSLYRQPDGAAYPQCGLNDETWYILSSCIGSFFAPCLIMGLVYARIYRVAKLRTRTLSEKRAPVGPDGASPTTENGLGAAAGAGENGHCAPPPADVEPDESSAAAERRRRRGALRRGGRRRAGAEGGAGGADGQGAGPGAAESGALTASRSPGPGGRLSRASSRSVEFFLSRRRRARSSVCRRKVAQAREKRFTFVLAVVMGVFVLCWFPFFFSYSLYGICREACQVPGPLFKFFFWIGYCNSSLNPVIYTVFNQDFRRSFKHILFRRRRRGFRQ

[7] = blockers of RIG-like receptor reporter activation – cell-based, Sendai virus stimulus, luciferase, 10K MLSCN set, TLR/RLR signaling modifier project, primary screen (AID 602276;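 active = inhibition at or above 50% at 10 µM; inactive = inhibition below 50%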;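 also: firefly luciferase from ISG56 promoter only with Renilla not read in this screen; 0% = Sendai virus plus DMSO and 100% = medium plus DMSO without virus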); details: HEK293 RL24 IRF3 luciferase reporter, at 10 µM, stronger effect = higher value
[8] = TLR3 IRF3 reporter activation blockers – cell-based, poly I:C stimulus, luciferase, 10K MLSCN set, primary screen (AID 602277;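 active = inhibition of the reporter signal at or above 50%; inactive = inhibition below 50%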); details: HEK293-TLR3 RL24 IRF3 luciferase reporter, at 10 µM, stronger effect = higher value

| Compound | cell count [1] | inhibition [1] | inhibition of aggregation [2] | nuclei count [2] [%] | inhibition [3] | nuclei count [3] [%] | fluorescence slope [4] | NADPH fluorescence slope [5] | slope [6] | inhibition [7] | inhibition [8] |
| --- | --- | --- | --- | --- | --- | --- | --- | --- | --- | --- | --- |
| COc1ccccc1NC(=O)C1=C(C)Nc2nnnn2C1c1ccccc1OC (centres undefined) | 453 | -0.5% (inactive) | -7.9% (inactive) | 90.1 | 8.8% (inactive) | 82.2 | -0.415 (inactive) | 7.3e-06 (inactive) | 0.00379 (inactive) | 10.5% (inactive) | 33.5% (inactive) |
| Cn1c(SCc2c(F)cccc2Cl)nnc1-c1cccs1 | 662 | 9.6% (inactive) | -11.9% (inactive) | 25.4 | -9.9% (inactive) | 115 | -0.445 (inactive) | -2.8e-05 (inactive) | 0.00484 (inactive) | -93.7% (inactive) | -167% (inactive) |
| COC(=O)C1=C(C)NC2=C(C(=O)CCC2)C1c1coc2ccccc2c1=O (centres undefined) | 322 | -2.1% (inactive) | 14.4% (inactive) | 98.3 | -47.5% (inactive) | 111 | -0.244 (inactive) | 7.1e-06 (inactive) | 0.00668 (inactive) | 16.4% (inactive) | 48.4% (inactive) |
| O=C(CN1CCCCCC1)OCCN=C1NS(=O)(=O)c2ccccc21 | 384 | -1.9% (inactive) | -3.1% (inactive) | 62.4 | -187% (inactive) | 133 | -0.599 (inactive) | -6.1e-06 (inactive) | 0.00669 (inactive) | 9.82% (inactive) | 8.03% (inactive) |
| CCOC(=O)c1cnc(SC2CC(=O)N(c3ccc(OC)c(OC)c3)C2=O)nc1N (centres undefined) | 811 | -3.6% (inactive) | -0.6% (inactive) | 95.4 | -110% (inactive) | 135 | -0.531 (inactive) | 1.4e-05 (inactive) | 0.00718 (inactive) | -6.56% (inactive) | -2.72% (inactive) |
| O=C(CC1CCS(=O)(=O)C1)Nc1ccc[nH]c1=O (centres undefined) | 475 | -4.7% (inactive) | -4.6% (inactive) | 63.8 | 42.5% (inactive) | 49 | -0.41 (inactive) | -6.4e-05 (inactive) | 0.0024 (inactive) | 16.2% (inactive) | 8.75% (inactive) |
| CCCCOc1ccc(C2C3CN(C(=O)OCC)CC=C3C(C#N)=C(N)C2(C#N)C#N)cc1OC (centres undefined) | 645 | -26.7% (inactive) | -9.8% (inactive) | 106 | -44.7% (inactive) | 115 | -0.476 (inactive) | -2.9e-05 (inactive) | 0.0065 (inactive) | 14.6% (inactive) | 19.7% (inactive) |
| CCOc1ccccc1N(CC(=O)N1CCOCC1)S(=O)(=O)c1ccccc1 | 338 | 0.7% (inactive) | 0.9% (inactive) | 100 | 44.4% (inactive) | 98.7 | -0.428 (inactive) | -3e-06 (inactive) | 0.00315 (inactive) | -13.5% (inactive) | -26.2% (inactive) |
| CC1CCN(C(=O)CSc2nc3ccccc3[nH]2)CC1 | 761 | 0.5% (inactive) | 1.8% (inactive) | 110 | 75.2% (active) | 88.9 | -0.359 (inactive) | -9.6e-06 (inactive) | 0.00679 (inactive) | -38.7% (inactive) | -116% (inactive) |
| COC(=O)c1ccc(C)c(NS(=O)(=O)c2ccc3c(c2)OCCO3)c1 | 263 | 12.5% (inactive) | 22.6% (inactive) | 56.8 | -60.4% (inactive) | 94 | -0.393 (inactive) | -5.8e-05 (inactive) | 0.00526 (inactive) | 43.8% (inactive) | 58.5% (active) |
| Cc1ccc(C(=O)Nc2ccc(Cl)cn2)cc1S(=O)(=O)N1CCOCC1 | 568 | -10.1% (inactive) | -0.1% (inactive) | 112 | -12.7% (inactive) | 102 | -0.503 (inactive) | 9.5e-06 (inactive) | 0.00409 (inactive) | -6.64% (inactive) | -36% (inactive) |
| Cc1cccc(OCCCc2c(C)n[nH]c2C)c1 | 348 | 2.2% (inactive) | 7.5% (inactive) | 98.5 | -10% (inactive) | 118 | -0.501 (inactive) | 6.9e-05 (inactive) | 0.00319 (inactive) | -15.1% (inactive) | -15.9% (inactive) |
| CC(=O)Nc1ccc(S(=O)(=O)NCc2csc(-c3cccnc3)n2)cc1 | 356 | -10.2% (inactive) | -11.8% (inactive) | 108 | -19.2% (inactive) | 101 | -0.511 (inactive) | -3.4e-05 (inactive) | 0.00545 (inactive) | 9.95% (inactive) | 22.2% (inactive) |
| COc1ccc(S(=O)(=O)CCC(=O)O)cc1 | 756 | -2.2% (inactive) | 25.4% (inactive) | 126 | -47.5% (inactive) | 107 | -0.603 (inactive) | 1.2e-05 (inactive) | 0.00748 (inactive) | 17% (inactive) | 21.8% (inactive) |
